Shown are actives, neighbours in structure and some others; about 1.3% of the full set was active somewhere.
Bcl-xL primary – inhibitors of human Bcl-xL, primary screen, biochemical, fluorescence polarization, HTS; AID 2129, 2009; 320,000 tested, 0.7% active; GST-Bcl-xL / FITC-Bim BH3 peptide fluorescence polarization; Bcl-2-like protein 1 (Homo sapiens), Q07817; inhibition, % at 10.9 µM;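 active = inhibition above the mean of all tested compounds plus 3 SD, cutoff set per campaign, cut at about 30% in these data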;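 note: 0% = DMSO wells and 100% = unlabeled Bim-BH3 peptide competitor; inhibitors lower millipolarization by displacing the labeled peptide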
Target sequence (Q07817 whole entry, looked up): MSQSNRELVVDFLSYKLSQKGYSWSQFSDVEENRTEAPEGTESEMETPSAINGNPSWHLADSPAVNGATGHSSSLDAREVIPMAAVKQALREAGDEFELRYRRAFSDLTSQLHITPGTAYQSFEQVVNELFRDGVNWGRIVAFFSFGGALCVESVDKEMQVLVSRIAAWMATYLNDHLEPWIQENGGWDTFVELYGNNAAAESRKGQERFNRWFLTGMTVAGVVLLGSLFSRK
GLD-1 RNA inh – GLD-1/TGE RNA complex disruptors, primary screen, biochemical, fluorescence polarization; purified GLD-1 + fluorescein TGE RNA; inhibition, % at 5.96 µM; 320,000 tested, 0.44% active;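 active = percent inhibition above a per-plate cutoff, the plate mean of test compounds plus 3 SD, cut at about 30% in these data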;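 note: 0% = DMSO wells with GLD-1 and probe and 100% = wells lacking GLD-1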
MEX-5 binding – MEX-5 zinc finger RNA-binding disruptors – biochemical, C. elegans, fluorescence polarization, MLPCN library, primary screen; Zinc finger protein mex-5 (Caenorhabditis elegans), Q9XUB2; MEX-5/FITC-TCR2 RNA binding; stronger effect = lower value; activity score (negative = inhibition of binding), % at 10 µM; 300,000 tested, 0.38% active; AID 1832, 2009;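 active = inhibition past about -25% in most replicates, and total fluorescence under double the plate's negative control median, limit read from the data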;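 note: 0% = DMSO and -100% = 5 µM competing unlabeled TCR2 RNA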
MCL1-BIM inh – inhibitors of MCL1 binding to BIM-BH3, primary screen, biochemical, fluorescence polarization | Induced myeloid leukemia cell differentiation protein Mcl-1 (Homo sapiens), Q07820 | GST-MCL1 / FITC-Bim-BH3 fluorescence polarization | inhibition, % at 10.9 µM | 320,000 tested, 0.68% active | AID 2057, 2009;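 active = inhibition above the mean inhibition of all tested compounds plus 3 SD, set per campaign, cut at about 40% in these data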;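 note: 0% = DMSO wells and 100% = unlabeled Bim-BH3 peptide control; higher means more loss of mP so more displacement of Bim peptide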
Target sequence (Q07820 whole entry, looked up): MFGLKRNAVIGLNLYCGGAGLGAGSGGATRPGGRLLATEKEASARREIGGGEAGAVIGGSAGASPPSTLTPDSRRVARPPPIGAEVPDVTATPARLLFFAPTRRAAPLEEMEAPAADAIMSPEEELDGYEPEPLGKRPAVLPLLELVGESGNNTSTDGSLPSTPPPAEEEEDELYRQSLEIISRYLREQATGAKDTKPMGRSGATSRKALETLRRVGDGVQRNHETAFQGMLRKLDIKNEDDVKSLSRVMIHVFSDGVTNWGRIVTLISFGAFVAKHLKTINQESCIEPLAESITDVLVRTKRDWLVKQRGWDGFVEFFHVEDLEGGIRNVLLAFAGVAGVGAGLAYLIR
EBV gp42 inh – Epstein-Barr virus gp42 inhibitors, primary screen, biochemical, uHTS, fluorescence polarization; Glycoprotein 42 (Epstein-Barr virus (strain AG876)), Q1HVG2; Fluorescence polarization binding assay, mP read-out; inhibition, % (tested at 21.74 µM); 220,000 tested, 0.42% active; AID 1085, 2008; in the data active = inhibition above about 50%
BCLXL inh confirm – Bcl-xL inhibitors blocking Bim BH3 binding, confirmation, counter-screen for MCL1 inhibitor project, biochemical, fluorescence polarization. shares compounds with MCL1-BIM inh. GST-Bcl-xL / FITC-Bim BH3 peptide FP binding. AID 2166, 2009. inhibition, % at 10.9 µM. 1,700 tested, 54% active;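 active = inhibition above a cutoff equal to the mean inhibition of all tested compounds plus 3 SD, cut at about 30% in these data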;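 note: 0% = DMSO wells and 100% = unlabeled Bim BH3 control peptide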
MCL1 BIM confirm – inhibitors of MCL1 binding to BIM-BH3, confirmation, biochemical, fluorescence polarization, triplicate; shares compounds with MCL1-BIM inh; GST-MCL1 / FITC-Bim-BH3 fluorescence polarization; inhibition, % at 10.9 µM; 1,700 tested, 61% active; AID 2168, 2009;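 active = inhibition above the average of all tested compounds plus 3 SD, cut at about 40% in these data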;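 note: 0% = DMSO wells and 100% = unlabeled Bim-BH3 control peptide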
* = called active by the depositor; . = not tested or not shown; + = active, no number.

SMILES	Bcl-xL primary	GLD-1 RNA inh	MEX-5 binding	MCL1-BIM inh	EBV gp42 inh	BCLXL inh confirm	MCL1 BIM confirm
O=C(CNC(=O)c1ccccc1Br)N/N=C\c1cc([N+](=O)[O-])cc(Br)c1O	9	0	-5	42*	.	8	36
N#Cc1ccc(Oc2ncccn2)cc1	0	-1	.	-8	.	.	.
CSc1cccc(NC(=S)NC(=O)c2cccnc2)c1	.	.	5	.	.	.	.
CCCCN1Cc2c(nc3cc(-c4ccco4)[nH]n3c2=O)C1=O	29	-11	-4	66*	-2	37*	51*
CN1C[C@H](C(=O)N[C@]2(C)O[C@@]3(O)[C@@H]4CCCN4C(=O)[C@H](Cc4ccccc4)N3C2=O)CC2c3cccc4[nH]cc(c34)C[C@H]21 (stereo partly specified)	14	22	.	12	.	.	.
CC(=O)Nc1ccc(NC(=O)C(C)OC(=O)C2CCCCC2)cc1 (stereo unspecified)	18	21	.	151*	.	2	9
COc1ccc(NC(=O)CCl)cn1	105*	82*	-60*	111*	71*	84*	115*
O=C(COC(=O)c1cc(-c2cccc3ccccc23)nc2ccccc12)NC1CCS(=O)(=O)C1 (stereo unspecified)	152*	97*	-16	185*	45	63*	80*
CCN(CC)c1ccc(/C=N/NC(=O)c2cccc(S(=O)(=O)Nc3ccccc3OC)c2)cc1	-1	3	2	4	-63	.	.
CN1CCN(C2=C(Cl)C(=O)C(c3cnc(N4CCCCC4)s3)=C(Cl)C2=O)CC1	77*	27	-71*	93*	-7	72*	92*
COc1ccc(-c2cc(=O)c3c(O)cc(O)cc3o2)cc1	0	3	.	4	.	.	.
COC(=O)C1Sc2[nH]c(=O)sc2C(c2ccc(Cl)cc2)C1C(=O)OC (stereo unspecified)	8	6	0	4	1	.	.
COc1ccc(/C=N/NC(=O)COc2cccc3ccccc23)c(C(=O)O)c1OC	6	-5	0	54*	-3	10	23
CCOC(=O)C1Nc2ccc(C(=O)O)cc2C2C=CCC12 (stereo unspecified)	37*	10	-18	89*	.	32*	48*
CCc1ccc(NC(=O)C2CCN(S(=O)(=O)c3cnc[nH]3)CC2)cc1	5	6	-1	-2	.	.	.
CCOC(=O)C1CCN(C(=O)Nc2ccc3nc(-c4ccco4)c(-c4ccco4)nc3c2)CC1	101*	56*	-4	143*	50	68*	100*
COC(=O)c1ccc(N)c(N=CC2=C(O)CC(C)(C)CC2=O)c1	87*	73*	1	89*	-18	7	15
CSc1nc(NCCOCCO)c2sc3nc(-c4ccco4)c4c(c3c2n1)CCC4	23	-9	1	69*	9	23	67*
Cc1cccc(N2C(N)=C(C#N)C(C#N)(C#N)C2c2ccccc2)c1 (stereo unspecified)	2	3	2	-3	-13	.	.
COC(=O)CCCC1=CC2=CC(=O)C(C)(OC(=O)c3ccc(Cl)nc3)C(=O)C2=CO1 (stereo unspecified)	55*	57*	-35*	66*	.	46*	69*
Cc1cccc(NC(=O)CN2C(=O)N/C(=C/c3ccc(C)o3)C2=O)c1	11	18	3	15	-31	.	.
Cc1cc(C)n(-c2nc3ccccc3nc2Nc2ccc3[nH]c(=O)[nH]c3c2)n1	79*	65*	-3	54*	-15	43*	36
COc1ccc(NC(=O)CCNS(=O)(=O)c2cccc3nonc23)cc1	2	9	-1	10	.	.	.
Cc1ccc(C(=O)NCC(=O)OCc2c(F)cccc2Cl)s1	.	1	.	.	.	.	.
COc1ccc(CCNc2c(N)n(Cc3ccccc3)c(=O)[nH]c2=O)cc1OC	71*	79*	-19	96*	43	74*	85*
SMILES	Bcl-xL primary	GLD-1 RNA inh	MEX-5 binding	MCL1-BIM inh	EBV gp42 inh	BCLXL inh confirm	MCL1 BIM confirm
O=C(/C=C/c1ccc(Cl)c([N+](=O)[O-])c1)Nc1ccc(N2CCCC2)cc1	0	0	-5	47*	37	17	43*
Cc1ccc(C2Nc3cccc4cccc(c34)N2)s1	51*	22	-2	61*	-3	16	8
CC1(C(=O)Nc2c(F)c(F)c(F)c(F)c2F)CC1(Br)Br (stereo unspecified)	6	1	-3	2	-14	.	.
O=C(CCS(=O)(=O)c1cccc2nsnc12)NCc1ccccc1Cl	-1	-10	0	5	-11	.	.
COC(=O)CCC(=O)OC1(C)C(=O)C2=CN(Cc3ccc(OC)cc3)C(c3ccc(OC)cc3)=CC2=C(Br)C1=O (stereo unspecified)	11	6	-8	6	.	.	.
Cn1cnnc1SCC(=O)Nc1sc2c(c1C(N)=O)CCC2	20	-2	-5	56*	65*	24	56*
CC(C)C[C@H]1C(=O)N2CCC[C@H]2[C@]2(O)O[C@](NC(=O)C3C=C4c5cccc6[nH]c(Br)c(c56)C[C@H]4N(C)C3)(C(C)C)C(=O)N12 (stereo partly specified)	100*	92*	2	115*	.	16	19
O=C(O)c1ccc(S(=O)(=O)Nc2ccc(O)c(Sc3nc4ccccc4s3)c2)cc1	26	7	-4	43*	0	29	59*
Nc1ccc2nc(CCCCCCc3nc4ccc(N)cc4[nH]3)[nH]c2c1	4	5	-2	7	0	.	.
Cc1ccc(C(=O)N/C(=C\c2cccs2)C(=O)NCC2CCCO2)cc1C (stereo unspecified)	3	4	1	-1	-3	.	.
COC(=O)c1ccccc1NC1=C/C(=N\S(=O)(=O)c2cccs2)c2ccccc2C1=O	2	4	-1	5	-8	.	.
COCCCNC(=O)c1ccc2c3c(onc13)-c1ccccc1C2=O	+	197*	-79*	+	184*	+	+
COc1ccc(C(=O)CSc2ccccc2C(=O)O)cc1	0	2	-3	-7	4	.	.
COCCN(C(=O)COC(=O)Cc1ccc(Cl)cc1Cl)c1c(N)n(Cc2ccccc2)c(=O)[nH]c1=O	0	4	3	-10	.	.	.
O=c1c(-c2ccc([N+](=O)[O-])cc2)coc2c(O)c(O)ccc12	26	3	-10	45*	-3	43*	63*
